High-throughput results deposited in PubChem BioAssay by several laboratories.
Most compounds without a hit are left out; they make up all but 3.9% or so of the library.
Autofluor counter: compound fluorescence in toxin protease inhibitor counterscreen. compound autofluorescence counterscreen, microsphere flow cytometry; stronger effect = higher value. fluorescence intensity (test concentration not listed). 3.1% of 360,000 active. AID 624483; in the data active means fluorescence intensity above about 16000; inconclusive means no clear call, values can overlap the other calls
BoNT F protease: BoNT F light chain protease inhibition; Multiplex microsphere protease cleavage assay, flow cytometry; inhibition, % at 10 µM; 0.22% of 360,000 active; AID 588497; in the data active means inhibition above about 35%, passing the limit was not always enough; inconclusive means no clear call, values can overlap the other calls
3CLpro inhibitor: SARS-CoV 3CLpro protease inhibition; recombinant SARS-CoV 3CLpro, quenched FRET peptide cleavage; P0C6X7; inhibition, % at 6 µM; 0.14% of 290,000 active; in the data active means inhibition above about 12%
BoNT A protease: inhibitors of Botulinum neurotoxin A light chain protease | AID 588499 | multiplex microsphere protease substrate cleavage, flow cytometry | 0.17% of 360,000 active | inhibition, % at 10 µM
CCHFV vOTU inh: blocks the CCHF virus ovarian tumor domain protease; inhibition, % at 11.5 µM; 0.55% of 370,000 active; CCHFV vOTU protease, Pep-AMC fluorescence; AID 651958; in the data active means inhibition above about 30%
Anthrax LF inh2: blocks Bacillus anthracis lethal factor protease | P15917 | multiplex microsphere protease cleavage assay, LF | inhibition, % at 10 µM | 0.12% of 360,000 active | AID 588501
Large screens that a line does not name were inactive. Unless noted, no stated cut-off is given here; in the data, active means inhibition above about 30%; inconclusive means no clear call, values can overlap the other calls; inactive means below that.

CCCCNC(=O)C1CCCN1C(=O)Nc1cc(C)cc(C)c1 (centres undefined)	none (no result: Autofluor counter, BoNT F protease, 3CLpro inhibitor, BoNT A protease, Anthrax LF inh2)
Cc1onc(-c2ccccc2Cl)c1C(=O)N1CCN(c2cccc(Cl)c2)CC1	none (no result: 3CLpro inhibitor)
CCOC(=O)c1c(C)c(C(=O)NCC2CCCO2)c(C)n1CC (centres undefined)	none (no result: CCHFV vOTU inh)
CC1Cc2ccccc2N1C(=O)Cc1cccs1 (centres undefined)	Autofluor counter 17722
CCOC(=O)c1c(C)c(C(=O)N2CCN(c3ccccc3)CC2)c(C)n1C	none
COc1cc(CNCC(C)C)c(Br)cc1OCC(=O)NCc1ccccc1	Autofluor counter 16297
CCOC(=O)c1oc2ccccc2c1NC(=O)c1ccc(S(=O)(=O)N2CCCC2)cc1	Autofluor counter 20008
CN(C)S(=O)(=O)c1ccc(C(=O)Nc2ccccc2F)cc1	Autofluor counter 16551 (no result: CCHFV vOTU inh)
COc1cccc(Cn2cc(COC(=O)NCCc3ccccc3)nn2)c1	none (no result: Autofluor counter, BoNT F protease, 3CLpro inhibitor, BoNT A protease, Anthrax LF inh2)
COc1ccc(N2C(=O)C(CC(=O)O)S/C2=N\N=C\c2cccs2)cc1 (centres undefined)	BoNT F protease 43.3
CC(C)(C)c1cnnn1-c1ccc(NC(=O)c2ccc3c(c2)OCO3)cc1	Autofluor counter 23470
C=CCn1c(O)c(C(CC)=NCCc2ccccc2)c(=O)[nH]c1=O	Autofluor counter 22909, BoNT A protease inconclusive
COC(=O)[C@]12C[C@H](CC(=O)NCCCN3CCCC3=O)C(=O)N(Cc3ccc4c(c3)OCO4)C1=C[C@H](C(C)C)O[C@@H]2C1CC1	none (no result: Autofluor counter, BoNT F protease, 3CLpro inhibitor, BoNT A protease, Anthrax LF inh2)
C=CCSc1nc2sc3c(c2c(=O)n1-c1ccc(C)cc1)CCN(C)C3	BoNT A protease 35.8
Cc1ccccc1N1CCN(S(=O)(=O)c2ccc3c(c2)oc(=O)n3C)CC1	none (no result: Autofluor counter, BoNT F protease, 3CLpro inhibitor, BoNT A protease, Anthrax LF inh2)
C[C@@H]1[C@@H](O)C[C@@]2(C[C@H](O)c3cc(Cl)ccc3O2)O[C@H]1c1ccccc1Cl	none (no result: Autofluor counter, BoNT F protease, 3CLpro inhibitor, BoNT A protease, Anthrax LF inh2)
Cc1c2cnn(CC(=O)NCCCN3CCCCC3C)c(=O)c2c(C)n1Cc1ccccc1 (centres undefined)	Autofluor counter 18388
O=C(Nc1nc2ncccn2c1-c1ccccc1)C1CC1	none (no result: Autofluor counter, BoNT F protease, 3CLpro inhibitor, BoNT A protease, Anthrax LF inh2)
COc1ccc(-c2[nH]nc3c2C(c2ccccc2OC(=O)N2CCOCC2)C(C#N)=C(N)O3)cc1 (centres undefined)	Autofluor counter 20595
Cc1cc(C)c2c(=O)n(CC(=O)Nc3ccc(Cl)cc3)sc2n1	BoNT A protease 48
CCOc1ccc(CCn2c(-c3ccco3)nc3ccccc3c2=O)cc1OCC	Autofluor counter 16599
CCOC(=O)c1ccc(NC(=S)N2CCN(S(C)(=O)=O)CC2)cc1	Autofluor counter 16800
CC(C)Oc1ccc(C(=O)CCN2CCCCC2)cc1	none
CCc1c(C)c2ccc(OCC(N)=O)cc2oc1=O	Autofluor counter 24076
CCCCCc1nc(-c2nonc2N)no1	none
C=CCN(C(=O)[C@@H](CCCC)[C@@H](O)c1ccc(C(C)=O)cc1)c1ccccc1	none (no result: Autofluor counter, BoNT F protease, 3CLpro inhibitor, BoNT A protease, Anthrax LF inh2)
CCOC(=O)C1=C(C)N=C2SC(C(=O)OC)=CC(=O)N2C1c1ccc(F)cc1 (centres undefined)	none
O=C(Cc1c(Cl)cccc1Cl)NCCc1ccc(Cl)cc1	none
O=C(N1CCOCC1)N1CCN(Cc2ccccc2)CC1	Autofluor counter 16289, BoNT A protease inconclusive
C#CCNC(=O)C[C@H]1C[C@@]2(C(=O)OC)C(=C[C@H](COCc3ccccc3)O[C@@H]2C)N(Cc2cccc3ccccc23)C1=O	none (no result: Autofluor counter, BoNT F protease, 3CLpro inhibitor, BoNT A protease, Anthrax LF inh2)
COC(=O)/C=C(\C)NC(=O)c1ccc(F)cc1	none
Cc1ccc(C(=O)Nc2cnc3ccccn3c2=O)cc1	Autofluor counter 24404
O=C(COC(=O)CNC(=O)C1CCCCC1)Nc1ccc(Cl)cn1	Autofluor counter 21353
O=C(CSc1nc2sc3c(c2c(=O)n1-c1ccc(Cl)cc1)CCC3)Nc1ccc(C(=O)O)cc1	none (no result: Autofluor counter, BoNT F protease, 3CLpro inhibitor, BoNT A protease, Anthrax LF inh2)
CC(C)(C)N(Cc1cn(Cc2ccccc2)nn1)S(=O)(=O)c1ccc(N2CCCC2)cc1Br	none (no result: Autofluor counter, BoNT F protease, 3CLpro inhibitor, BoNT A protease, Anthrax LF inh2)
O=C(Nc1cccc(C(F)(F)F)c1)C1CCCN(S(=O)(=O)c2cnc[nH]2)C1 (centres undefined)	Autofluor counter 22065
COc1ccc(S(=O)(=O)N2CCCCCC2)cc1	Autofluor counter 22702
CCn1c(=O)cc(SCC(=O)Nc2ccc3c(c2)OCCO3)c2ccccc21	Autofluor counter 20714
COc1ccc(-c2nc(C#N)c(NCc3ccccc3Cl)o2)cc1OC	none
Cc1nnc(-c2cnn(-c3ccccc3)c2N)n1Cc1ccccc1	Autofluor counter 20987
O=C(NCCCn1ccnc1)c1cc2c(s1)CCCCC2	Autofluor counter 25451
O=c1cc(/C=C/c2ccccc2)oc2ccccc12	Autofluor counter 22100, BoNT A protease inconclusive
CCCCCCCCN1C(=O)[C@@H](CC(=O)NCCCOC)C[C@@]2(C(=O)OC)C1=C[C@H](C(C)C)O[C@@H]2C1CC1	none (no result: Autofluor counter, BoNT F protease, 3CLpro inhibitor, BoNT A protease, Anthrax LF inh2)
OC(CN1CCNCC1)Cn1ccc2ccccc21 (centres undefined)	none (no result: Autofluor counter, BoNT F protease, BoNT A protease, CCHFV vOTU inh, Anthrax LF inh2)
C[C@@H]1/C=C/CC(=O)N[C@H](c2ccc3ccccc3c2)[C@H](C)/C=C/CC(=O)N[C@@H]1c1ccc2ccccc2c1	none (no result: Autofluor counter, BoNT F protease, 3CLpro inhibitor, BoNT A protease, Anthrax LF inh2)
COC(=O)c1cc(-c2ccc(C)c(C)c2)c(=O)n2c1CCC2	none (no result: Autofluor counter, BoNT F protease, 3CLpro inhibitor, BoNT A protease, Anthrax LF inh2)
CCCc1cc(=O)[nH]c(SCc2ccccc2)n1	none
COC(=O)c1cccc(N2C(=O)C[C@](Sc3ccc(OC)cc3)(C(=O)N3CCOCC3)[C@H]2c2ccc(OC)cc2)c1	none (no result: Autofluor counter, BoNT F protease, 3CLpro inhibitor, BoNT A protease, Anthrax LF inh2)
N#Cc1c(NC(=O)CSC2=NCCS2)sc2c1CCCC2	Autofluor counter 16243
O=C(O)c1cccc(COc2ccccc2Cl)c1	Autofluor counter 22141 (no result: 3CLpro inhibitor)
Cc1ccc(Nc2cnn(C34CC5CC(CC(CC(=O)O)(C5)C3)C4)c(=O)c2Cl)cc1	3CLpro inhibitor 12
CCn1c(CCNC(=O)c2cccs2)nnc1SCC(=O)NC1CCCCC1	Autofluor counter 21522, BoNT A protease inconclusive
CC(C)(C)c1ccc(-c2nnc(SCC(=O)Nc3ccc4cn[nH]c4c3)n2-c2ccc(Cl)cc2)cc1	none (no result: Autofluor counter, BoNT F protease, 3CLpro inhibitor, BoNT A protease, Anthrax LF inh2)
CCN1CNC(=S)N(c2cccc(C)c2C)C1	Autofluor counter 20115, BoNT A protease inconclusive
C=CC(=O)NC1CCCCN(CC)C1=O (centres undefined)	none (no result: Autofluor counter, BoNT F protease, 3CLpro inhibitor, BoNT A protease, Anthrax LF inh2)
Cc1nn(Cc2ccc(Cl)cc2Cl)c(C)c1NC(=O)CCl	Autofluor counter 19112, BoNT A protease inconclusive
CCOC(=O)C(C)Sc1nc2c(c(-c3cccs3)c1C#N)CCC2 (centres undefined)	none
COc1ccc(CONS(=O)(=O)c2ccc(NC(C)=O)cc2)cc1Cl	Autofluor counter 20406
Cc1ccc(S(=O)(=O)CCC(=O)N2CCN(c3ccc(Cl)cc3)CC2)cc1	Autofluor counter 17240
CCN(CC)c1ccc(C=Nc2cc(C)cc(C)c2)c(O)c1	BoNT A protease 50.2
COc1ccc(-c2cc(-c3ccc(OC)cc3)nc(-c3ccc4c(c3)NC(=O)CO4)c2)cc1	Autofluor counter 23016
COc1cc(C(=O)N(Cc2ccccn2)CC2CCCO2)cc(OC)c1OC (centres undefined)	Autofluor counter 21493
CC1Cc2ccccc2N1C(=O)CN1C(=O)COc2ccccc21 (centres undefined)	none
Cc1cc(C)nc(SCCCn2c(=O)[nH]c3ccccc32)n1	Autofluor counter 16659
Cn1c(-c2cc3c(C(F)(F)F)nn(C)c3s2)n[nH]c1=S	none
Clc1cccc(OCCCCCN2CCOCC2)c1	none
CNS(=O)(=O)c1cccc(C(=O)NCC(c2cccs2)N(C)C)c1 (centres undefined)	Autofluor counter 22234
CC(=NCc1ccc(F)cc1)c1c(O)n(C)c(=O)n(C)c1=O	Autofluor counter 19909, BoNT A protease inconclusive
